According to PubChem BioAssay (EPA / NIEHS):
A structure can be active in one record and inactive in another. Active and inactive are the calls of the source. How the source made its calls: active means hit-call score of the fitted dose curve at least 0.9, where 1 is the maximum; inactive means score below 0.9.

Key:
[1] = ATG_CRE_CIS: Attagene CIS-FACTORIAL HepG2 Assay for human cAMP Responsive Element (CRE) binding protein 3 (AID 2282926); details: HepG2 CRE cis-reporter, Attagene multiplexed mRNA; actives raise or lower the signal
Summary of the method: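 Human liver HepG2, transient MRTU transfection, 24 h compound exposure. Total RNA → oligo(dT) RT → PCR → 6-FAM primer extension → HpaI cut → CE. Activity called both directions vs DMSO.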

[2] = molecular target: CCAAT/enhancer-binding protein beta (Homo sapiens) (UniProt P17676); test: ATG_C_EBP_CIS: Attagene CIS-FACTORIAL HepG2 Assay for human CCAAT/Enhancer Binding Protein (C/EBP) beta (AID 2282927); details: HepG2 Attagene cis-factorial transcription factor reporter; actives raise or lower the signal
Chain of CCAAT/enhancer-binding protein beta (Homo sapiens) (P17676 whole entry, looked up): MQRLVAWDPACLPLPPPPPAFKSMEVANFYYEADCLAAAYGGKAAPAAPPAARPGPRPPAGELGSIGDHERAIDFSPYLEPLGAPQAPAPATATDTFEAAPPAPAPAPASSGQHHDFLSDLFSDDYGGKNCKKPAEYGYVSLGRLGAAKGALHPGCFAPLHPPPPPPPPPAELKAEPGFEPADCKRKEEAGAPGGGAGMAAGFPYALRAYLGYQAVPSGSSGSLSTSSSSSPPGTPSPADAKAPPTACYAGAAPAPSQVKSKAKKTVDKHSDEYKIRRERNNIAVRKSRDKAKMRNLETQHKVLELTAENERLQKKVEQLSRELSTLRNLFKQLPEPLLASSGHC
Summary of the method: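 HepG2, transient MRTU transfection, 24 h treatment. RT-PCR plus CE fluorescence; DMSO negative control, bidirectional fit.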

[3] = ATG_CMV_CIS: Attagene CIS-FACTORIAL HepG2 Assay for human CMV (Internal Marker) (AID 2282928); details: HepG2 CMV promoter reporter, transcription factor profiling; actives raise or lower the signal;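 further: endpoint acts as a background internal control marker rather than a target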
Summary of the method: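 Cell system: HepG2, transiently transfected multiple reporter units under cis promoters. Exposure: 24 h. Detection: RT-PCR, FAM labeling, HpaI digestion, capillary electrophoresis. Analysis: bidirectional, DMSO baseline.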

[4] = ATG_DR4_LXR_CIS: Attagene CIS-FACTORIAL HepG2 Assay for human Liver X Receptor (LXR), DR4 submotif (AID 2282929); details: HepG2 Attagene DR4 cis-reporter, mRNA transcription; actives raise or lower the signal
Summary of the method: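 Endogenous factor activity at a DR4 cis-element is read as reporter mRNA in transiently transfected HepG2 cells. Exposure lasts 24 h; transcripts are amplified, fluorescently labelled and sized by capillary electrophoresis, with DMSO as baseline.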

[5] = ATG_AP_1_CIS: Attagene CIS-FACTORIAL HepG2 Assay for human Activator Protein 1 (AP-1) (AID 2282931); details: HepG2 Attagene cis-factorial AP-1 reporter mRNA; actives raise or lower the signal
Summary of the method: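 Fluorescence of labelled PCR fragments separated by capillary electrophoresis gives reporter mRNA levels. HepG2 with transfected cis-regulated reporter units, 24 h exposure; DMSO serves as baseline for bidirectional curve fits.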

[6] = ATG_AP_2_CIS: Attagene CIS-FACTORIAL HepG2 Assay for human Activator Protein 2 (AP-2) (AID 2282932); details: HepG2 AP-2 cis-reporter, Attagene transcription factor profiling; actives raise or lower the signal
Summary of the method: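 HepG2 cells transiently transfected with cis-element reporter units and exposed for 24 h. Reporter mRNA measured by RT-PCR, FAM labelling, HpaI digestion and capillary electrophoresis. Changes in either direction fitted relative to DMSO.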

[7] = ATG_BRE_CIS: Attagene CIS-FACTORIAL HepG2 Assay for human Bone Morphogenetic Protein (BMP) Response Element (BRE) (AID 2282933); details: HepG2 BMP response element reporter, Attagene transcription factor profiling; actives raise or lower the signal
Summary of the method: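 Transient MRTU transfection of human HepG2 liver cells; 24 h compound treatment; total RNA isolated, reverse-transcribed, PCR-amplified, 6-FAM labelled, HpaI-cut, capillary electrophoresis. DMSO = negative control/baseline, bidirectional fit.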

[8] = molecular target: Retinoic acid receptor alpha (Homo sapiens) (UniProt P10276); test: ATG_DR5_RAR_CIS: Attagene CIS-FACTORIAL HepG2 Assay for human Retinoic Acid Receptor Alpha (RARE), DR5 submotif (AID 2282934); details: HepG2 Attagene cis-factorial RARE DR5 reporter, mRNA; actives raise or lower the signal
Chain of Retinoic acid receptor alpha (Homo sapiens) (P10276 whole entry, looked up): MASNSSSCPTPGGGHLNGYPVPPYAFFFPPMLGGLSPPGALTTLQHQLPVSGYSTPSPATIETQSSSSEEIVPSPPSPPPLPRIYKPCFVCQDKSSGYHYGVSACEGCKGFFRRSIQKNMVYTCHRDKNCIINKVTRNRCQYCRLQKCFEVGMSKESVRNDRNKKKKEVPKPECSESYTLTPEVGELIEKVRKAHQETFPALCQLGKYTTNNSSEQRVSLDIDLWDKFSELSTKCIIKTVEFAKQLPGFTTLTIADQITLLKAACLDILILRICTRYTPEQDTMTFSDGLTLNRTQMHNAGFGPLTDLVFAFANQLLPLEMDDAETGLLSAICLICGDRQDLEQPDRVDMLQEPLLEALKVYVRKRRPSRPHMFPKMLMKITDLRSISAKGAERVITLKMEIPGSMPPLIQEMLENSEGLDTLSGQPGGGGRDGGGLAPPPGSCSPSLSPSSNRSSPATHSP
Summary of the method: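 After 24 h of chemical exposure, transiently transfected HepG2 cells were lysed for total RNA; the DR5-regulated reporter transcript was quantified via RT-PCR and capillary electrophoresis, with activity fitted bidirectionally against DMSO.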

[9] = molecular target: Transcription factor E2F1 (Homo sapiens) (UniProt Q01094); test: ATG_E2F_CIS: Attagene CIS-FACTORIAL HepG2 Assay for human E2F Transcription Factor 1 (AID 2282935); details: HepG2 Attagene cis-reporter, E2F reporter RNA transcripts; actives raise or lower the signal
Chain of Transcription factor E2F1 (Homo sapiens) (Q01094 whole entry, looked up): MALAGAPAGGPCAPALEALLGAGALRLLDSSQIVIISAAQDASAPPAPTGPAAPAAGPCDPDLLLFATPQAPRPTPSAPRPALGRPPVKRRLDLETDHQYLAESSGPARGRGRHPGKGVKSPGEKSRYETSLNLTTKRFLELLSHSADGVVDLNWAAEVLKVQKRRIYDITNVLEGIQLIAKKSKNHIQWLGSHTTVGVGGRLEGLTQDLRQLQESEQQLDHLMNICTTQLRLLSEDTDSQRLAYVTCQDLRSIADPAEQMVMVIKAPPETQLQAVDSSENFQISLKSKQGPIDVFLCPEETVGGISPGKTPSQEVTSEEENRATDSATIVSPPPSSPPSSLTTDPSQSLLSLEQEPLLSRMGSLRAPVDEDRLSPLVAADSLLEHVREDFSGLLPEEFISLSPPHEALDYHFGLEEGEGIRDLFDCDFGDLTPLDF
Summary of the method: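 Endogenous E2F1 activity read through cis-promoter reporter units transfected into HepG2. After 24 h compound treatment, reporter mRNA measured by RT-PCR, HpaI digestion and capillary electrophoresis. Bidirectional fit versus DMSO.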

[10] = ATG_E_Box_CIS: Attagene CIS-FACTORIAL HepG2 Assay for human Enhancer Box (E-box) (AID 2282936); details: HepG2 E-box cis-reporter transcription, actives raise or lower the signal
Summary of the method: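 HepG2 cells transiently transfected with multiplexed cis-element reporter units, dosed 24 h; reporter mRNA quantified by RT-PCR, 6-FAM labelling, HpaI digestion and capillary electrophoresis. E-box (USF1) signal fitted bidirectionally vs DMSO.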

[11] = ATG_M_61_CIS: Attagene CIS-FACTORIAL HepG2 Assay for M61 Transcription Factor (Internal Marker) (AID 2282937); details: HepG2 Attagene CIS-FACTORIAL M61 internal marker reporter; actives raise or lower the signal
Summary of the method: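 This endpoint serves as an internal background control within a multiplexed HepG2 cis-reporter panel. Cells are exposed for 24 h; reporter mRNA is amplified, fluorescently labelled and sized by capillary electrophoresis, with DMSO as negative control.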

[12] = ATG_M_19_CIS: Attagene CIS-FACTORIAL HepG2 Assay for M19 Transcription Factor (Internal Marker) (AID 2282939); details: HepG2 Attagene CIS-FACTORIAL M19 internal marker reporter; actives raise or lower the signal
Summary of the method: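 Transfect HepG2 with MRTU reporter library → dose chemical, 24 h → isolate total RNA, reverse-transcribe with oligo(dT) → PCR, 6-FAM label, HpaI cut (2 h, 37 C) → capillary electrophoresis. Bidirectional fit vs DMSO.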

[13] = ATG_FoxO_CIS: Attagene CIS-FACTORIAL HepG2 Assay for human Forkhead box O (FoxO) (AID 2282943); details: HepG2 Attagene cis-reporter, FoxO element, mRNA; actives raise or lower the signal
Summary of the method: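 Transfected HepG2 reporter cells exposed to test chemical for 24 h; reporter RNA measured by reverse transcription, PCR and fluorescent capillary electrophoresis; curves fitted for increases and decreases against DMSO.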

[14] = ATG_GATA_CIS: Attagene CIS-FACTORIAL HepG2 Assay for human GATA Binding Protein (AID 2282944); details: HepG2 GATA cis-element reporter, Attagene multiplex mRNA; actives raise or lower the signal
Summary of the method: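 Transient MRTU transfection, HepG2, 24 h compound exposure. Total RNA → oligo(dT) RT → PCR → 6-FAM primer extension → HpaI cut → CE. Bidirectional fit vs DMSO.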

[15] = ATG_GLI_CIS: Attagene CIS-FACTORIAL HepG2 Assay for human Zinc Finger Protein GLI1 (AID 2282945); details: HepG2, Attagene cis-factorial reporter mRNA, GLI element; actives raise or lower the signal
Summary of the method: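 Transiently transfected HepG2 cells report endogenous transcription factor activity via cis-element-driven reporter units. After 24 h compound exposure, reporter mRNA was measured by RT-PCR with capillary electrophoresis; bidirectional fitting against DMSO baseline.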

[16] = ATG_EGR_CIS: Attagene CIS-FACTORIAL HepG2 Assay for human Early Growth Response 1 (EGR1) (AID 2282938); details: HepG2 Attagene CIS-FACTORIAL EGR reporter mRNA; actives raise or lower the signal
Summary of the method: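 HepG2, transient MRTU transfection (cis promoters), 24 h compound. RNA → RT (oligo-dT) → PCR → 6-FAM labelling → HpaI cut → CE fluorescence. Bidirectional fit, DMSO baseline.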

[17] = ATG_ERE_CIS: Attagene CIS-FACTORIAL HepG2 Assay for Estrogen Response Element (ERE) (AID 2282940); details: HepG2 ERE cis-reporter, Attagene RNA transcript; actives raise or lower the signal
Summary of the method: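 Transient MRTU transfection of human HepG2; cis-element promoters; 24 h dosing; total RNA → RT (oligo dT) → PCR → 6-FAM primer extension → HpaI digest → CE fluorescence. Bidirectional fit, DMSO baseline.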

[18] = ATG_Ets_CIS: Attagene CIS-FACTORIAL HepG2 Assay for human Erythroblast Transformation Specific (ETS) (AID 2282941); details: HepG2 ETS cis-reporter transcription, actives raise or lower the signal
Summary of the method: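 After transient cis-reporter transfection, HepG2 cells receive test chemical for 24 h. Reporter mRNA levels, measured by RT-PCR and capillary electrophoresis fluorescence, are analysed bidirectionally relative to the DMSO baseline.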

[19] = molecular target: Hepatocyte nuclear factor 3-beta (Homo sapiens) (UniProt Q9Y261); test: ATG_FoxA2_CIS: Attagene CIS-FACTORIAL HepG2 Assay for human Forkhead box A2 (FOXA2) (AID 2282942); details: HepG2 cis-reporter transcription factor activity, 24 h; actives raise or lower the signal
Chain of Hepatocyte nuclear factor 3-beta (Homo sapiens) (Q9Y261 whole entry, looked up): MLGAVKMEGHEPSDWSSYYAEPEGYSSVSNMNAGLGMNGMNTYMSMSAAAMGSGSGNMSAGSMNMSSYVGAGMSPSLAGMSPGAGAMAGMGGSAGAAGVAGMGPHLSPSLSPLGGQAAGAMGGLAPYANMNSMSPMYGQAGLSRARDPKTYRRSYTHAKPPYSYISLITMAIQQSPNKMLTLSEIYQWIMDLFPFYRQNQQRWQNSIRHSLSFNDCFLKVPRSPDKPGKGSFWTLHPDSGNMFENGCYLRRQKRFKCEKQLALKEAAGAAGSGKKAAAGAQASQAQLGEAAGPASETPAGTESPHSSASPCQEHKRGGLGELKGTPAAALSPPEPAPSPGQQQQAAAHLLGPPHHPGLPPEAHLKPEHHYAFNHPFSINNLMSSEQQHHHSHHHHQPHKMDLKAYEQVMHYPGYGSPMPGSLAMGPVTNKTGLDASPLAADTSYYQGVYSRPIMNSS
Summary of the method: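 Cells: HepG2, transient multiplex reporter transfection. Exposure 24 h. Detection: reporter-specific RT-PCR, fluorescent labelling, restriction digest, capillary electrophoresis. Analysis: bidirectional curve fit, DMSO as negative control.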

[20] = molecular target: Aryl hydrocarbon receptor (Homo sapiens) (UniProt P35869); test: ATG_Ahr_CIS: Attagene CIS-FACTORIAL HepG2 Assay for human Aryl Hydrocarbon Receptor (Ahr) (AID 2282930); details: HepG2 AhR cis-factorial reporter transcription; actives raise or lower the signal
Chain of Aryl hydrocarbon receptor (Homo sapiens) (P35869 whole entry, looked up): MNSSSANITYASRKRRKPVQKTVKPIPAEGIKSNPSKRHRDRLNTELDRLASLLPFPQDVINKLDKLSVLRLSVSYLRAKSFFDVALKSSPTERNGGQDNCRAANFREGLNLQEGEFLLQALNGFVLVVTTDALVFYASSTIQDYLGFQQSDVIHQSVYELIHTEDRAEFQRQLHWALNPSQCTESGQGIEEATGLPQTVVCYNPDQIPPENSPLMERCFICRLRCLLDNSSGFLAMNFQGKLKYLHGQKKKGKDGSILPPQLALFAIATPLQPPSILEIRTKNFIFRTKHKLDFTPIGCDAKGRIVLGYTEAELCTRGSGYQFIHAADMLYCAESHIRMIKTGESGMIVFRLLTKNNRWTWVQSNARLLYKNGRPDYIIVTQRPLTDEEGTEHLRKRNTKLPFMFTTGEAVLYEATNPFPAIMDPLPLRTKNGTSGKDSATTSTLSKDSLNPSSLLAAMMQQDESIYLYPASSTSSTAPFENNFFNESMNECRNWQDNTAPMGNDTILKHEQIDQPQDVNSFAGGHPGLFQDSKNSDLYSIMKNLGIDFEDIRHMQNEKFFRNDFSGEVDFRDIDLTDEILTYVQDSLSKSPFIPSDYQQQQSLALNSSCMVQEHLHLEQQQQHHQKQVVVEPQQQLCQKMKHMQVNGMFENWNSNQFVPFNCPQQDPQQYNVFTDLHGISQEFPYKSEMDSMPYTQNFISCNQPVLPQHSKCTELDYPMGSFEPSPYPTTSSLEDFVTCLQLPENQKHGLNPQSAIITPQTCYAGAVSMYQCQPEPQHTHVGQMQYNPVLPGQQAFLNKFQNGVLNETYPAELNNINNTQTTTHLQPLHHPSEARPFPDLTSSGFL
Summary of the method: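 Endogenous factor activity is tracked through cis-promoter reporter units transfected into HepG2 cells. Transcript levels at 24 h are read by fluorescent RT-PCR and capillary electrophoresis, with activity in either direction scored relative to DMSO.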

Measured: AC50

c1ccc(Nc2ccccc2)cc1
inactive: [1] | [2] | [3] | [4] | [5] | [6] | [7] | [8] | [9] | [10] | [11] | [12] | [13] | [14] | [15]
active: [7] 16.6 µM

CCOC(=O)NCCOc1ccc(Oc2ccccc2)cc1
active: [2] 13.4 µM | [3] 13.1 µM | [4] 89.6 µM | [7] 27.9 µM | [16] 50 µM | [17] 12.6 µM
not listed: [6] | [19] | [20]
inactive: all other assays above

CCC(C)OC(=O)N1CCCCC1CCO (stereo unspecified)
not listed: [17] | [20]
inactive: all other assays above

CCOC(=O)COc1cc(-n2ncc(C(F)(F)F)c(C)c2=O)c(F)cc1Cl
not listed: [1]
inactive: all other assays above

COc1nc(C)nc(NC(=O)NS(=O)(=O)c2ccccc2OCCCl)n1
inactive: [2] | [3] | [4] | [5] | [7] | [8] | [9] | [10] | [11] | [12] | [17] | [18] | [19] | [13] | [14] | [15]
active: [4] 9.13 µM

CCN(CC)C(=O)c1cccc(C)c1
not listed: [1] | [16] | [18]
inactive: all other assays above

COC(=O)c1ccccc1C(=O)O
not listed: [1] | [6] | [16] | [18] | [19] | [20]
inactive: all other assays above

CCSC(=O)N(CC(C)C)CC(C)C
not listed: [1] | [6] | [18] | [19] | [20]
inactive: all other assays above

CCC(O)=C1C(=O)CC(C(=O)O)CC1=O (stereo unspecified)
not listed: [1] | [6] | [16] | [18] | [19]
inactive: all other assays above

C[C@]12CC[C@@H]3c4ccc(O)cc4C[C@@H](CCCCCCCCCS(=O)CCCC(F)(F)C(F)(F)F)[C@H]3[C@@H]1CC[C@@H]2O (stereo partly specified)
not listed: [1] | [18] | [20]
inactive: all other assays above

CCCCC(CC)COC(=O)c1ccccc1C(=O)O (stereo unspecified)
not listed: [1] | [8] | [16] | [17] | [18] | [19] | [20]
inactive: all other assays above

CCCOC(=O)c1ccc(C(=O)OCCC)nc1
not listed: [1] | [6] | [18] | [19]
inactive: all other assays above

O=C(Nc1ccc([N+](=O)[O-])cc1Cl)c1cc(Cl)ccc1O
active: [2] 0.463 µM | [3] 1.16 µM | [5] 1.01 µM | [7] 0.652 µM | [16] 0.894 µM
not listed: [1] | [6] | [19] | [20]
inactive: all other assays above

CCCCCOC(=O)COc1cc(N2C(=O)C3=C(CCCC3)C2=O)c(F)cc1Cl
active: [4] 32.6 µM | [10] 50 µM
not listed: [1] | [6] | [16] | [18] | [19] | [20]
inactive: all other assays above

CCCN(CCC)c1c([N+](=O)[O-])cc(C(F)(F)F)c(N)c1[N+](=O)[O-]
active: [3] 24.5 µM | [4] 6.65 µM | [20] 28.9 µM | [5] 63 µM | [7] 36.1 µM | [13] 50 µM
not listed: [1] | [18] | [19]
inactive: all other assays above
